About 79,000 compounds went through this panel and 15% of them were active in at least one assay; those are over-represented in the sample as a whole. A number with no mark means an inactive call. The source made the active and inactive calls. Rule as the data show it: active = growth inhibition above about 70%; inactive = the rest.
Columns and labels:
[1] = NCI Yeast Anticancer Drug Screen. Data for the rad50 strain (AID 155);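 also: 0% = growth of vehicle-only cultures of the same strain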; settings: S. cerevisiae rad50 strain growth inhibition, hits give high values
Method in brief: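 DNA repair mutant yeast, compound exposure, growth read-out; inhibition is taken relative to vehicle.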

[2] = NCI Yeast Anticancer Drug Screen. Data for the mec2-1 strain (AID 157); settings: S. cerevisiae mec2-1 strain, hits give high values
Method in brief: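 Cells of the genetically defined mec2-1 yeast strain are incubated with test compound. Inhibition of growth is calculated against vehicle-treated controls.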

[3] = NCI Yeast Anticancer Drug Screen. Data for the sgs1 mgt1 strain (AID 161);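 also: 0% = growth of cultures given vehicle only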; settings: S. cerevisiae sgs1 mgt1 strain, hits give high values
Method in brief: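 Test agents were incubated with a DNA-repair-mutant yeast strain. Growth was then read and compared against vehicle-treated controls.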

[4] = NCI Yeast Anticancer Drug Screen. Data for the cln2 rad14 strain (AID 165);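 also: 0% = growth equal to vehicle treated cultures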; settings: S. cerevisiae cln2 rad14 strain, hits give high values
Method in brief: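 The screen exposed genetically defined yeast (cln2 rad14) to test compounds and scored growth inhibition relative to vehicle-treated controls.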

[5] = NCI Yeast Anticancer Drug Screen. Data for the bub3 strain (AID 167); settings: S. cerevisiae bub3 mutant strain, hits give high values
Method in brief: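 In this screen, a yeast mutant lacking normal mitotic checkpoint function is challenged with compound. Relative growth versus vehicle gives the inhibition value.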

[6] = NCI Yeast Anticancer Drug Screen. Data for the mlh1 rad18 strain (AID 175); settings: S. cerevisiae mlh1 rad18 strain growth inhibition, hits give high values
Method in brief: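 Compound-treated yeast growth, normalised to vehicle controls. Strain bears defined DNA repair mutations.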

[7] = at 5.0 µM (retest, dose inferred, filed as 0.5)
[8] = at 50.0 µM (retest, dose inferred, filed as 5.0)

Compound	growth inhibition [1, 7]	growth inhibition [1, 8]	growth inhibition ([1]; at 50.0 µM)	growth inhibition [2, 7]	growth inhibition [2, 8]	growth inhibition ([2]; at 50.0 µM)	growth inhibition [3, 7]	growth inhibition [3, 8]	growth inhibition ([3]; at 50.0 µM)	growth inhibition [4, 7]	growth inhibition [4, 8]	growth inhibition ([4]; at 50.0 µM)	growth inhibition [5, 7]	growth inhibition [5, 8]	growth inhibition ([5]; at 50.0 µM)	growth inhibition [6, 7]	growth inhibition [6, 8]	growth inhibition ([6]; at 50.0 µM)
COc1ccc(P2(=S)Oc3ccc(C(c4ccccc4)(c4ccccc4)c4ccccc4)cc3O2)cc1 (configuration not stated)	36%	96% (active)	38.6%	11%	98% (active)	64.3%	34%	96% (active)	54.7%	24%	98% (active)	63.2%	7%	98% (active)	48.9%	34%	98% (active)	58.1%
CC(=O)c1ccc(-[n+]2c(C)cc(-c3ccccc3)cc2C)cc1	-11%	-1%	-15.4%	-1%	-6%	-7.4%	-19%	-8%	-13.6%	3%	-3%	39.6%	-4%	-1%	15.7%	-5%	-6%	21.9%
O=[N+]([O-])c1cc[n+]([O-])c2ccccc12	99% (active)	98% (active)	99.2% (active)	100% (active)	99% (active)	53.9%	99% (active)	99% (active)	54.9%	100% (active)	100% (active)	99.3% (active)	98% (active)	99% (active)	49.5%	99% (active)	99% (active)	98% (active)
C[C@]12CCCC[C@@H]1CC[C@@H]1[C@@H]2C(=O)C[C@@]2(C)[C@H]1CC[C@]2(C)O	6%	97% (active)	60.4%	0%	99% (active)	99% (active)	0%	99% (active)	50.3%	0%	97% (active)	20.6%	-4%	80% (active)	53%	30%	99% (active)	98% (active)
Cc1cc([N+](=O)[O-])c2ccccc2[n+]1[O-]	99% (active)	99% (active)	99.1% (active)	100% (active)	100% (active)	99.5% (active)	99% (active)	99% (active)	48.6%	100% (active)	100% (active)	58.4%	99% (active)	99% (active)	99.2% (active)	100% (active)	100% (active)	49.8%
COc1ccc2c(c1)CCC(N1CCCC(=O)C1)C2 (configuration not stated)	9%	11%	23.1%	8%	17%	24.4%	8%	26%	66%	11%	38%	17.4%	4%	31%	89.1% (active)	9%	29%	25.1%
COc1cc2c(cc1OC)C(OC)N(C)c1c-2ccc2cc3c(cc12)OCO3 (configuration not stated)	16%	41%	3.45%	9%	12%	-48%	7%	30%	-22.1%	16%	33%	6.7%	2%	30%	-40%	17%	24%	-21.8%
CC1=C(N2CC2)C(=O)c2nc3n(c2C1=O)CCC3OC(=O)CCl (configuration not stated)	28%	61%	46.5%	6%	47%	57%	18%	60%	72.2% (active)	5%	31%	57.9%	24%	19%	6%	23%	67%	66.1%
CC1(CO)C(O)CCC2(C)C1CCC1CC3CC12CCC3(O)CO (configuration not stated)	4%	87% (active)	-3.35%	65%	99% (active)	-18.8%	1%	80% (active)	19.1%	-13%	68%	-0.7%	-27%	77% (active)	-10%	14%	91% (active)	3.7%
CCC(=O)C(CCN1CCC(N2C(=O)C(CCC#N)c3ccccc32)CC1)(c1ccccc1)c1ccccc1 (configuration not stated)	-3%	-3%	-7.55%	-6%	-6%	-23.4%	8%	-3%	10.8%	-2%	14%	3.15%	-1%	-17%	10.2%	-23%	1%	32.2%
S=C=NCCc1ccccc1	-12%	21%	72% (active)	-13%	18%	48.4%	-5%	-8%	42.5%	2%	8%	28.1%	5%	20%	43.8%	-20%	15%	61.6%
Cc1cc(OC(=O)N(CCCl)CCCl)c(C(C)C)cc1N=O	19%	91% (active)	97.3% (active)	20%	97% (active)	97.5% (active)	17%	96% (active)	78.5% (active)	10%	92% (active)	97.2% (active)	1%	94% (active)	18.8%	33%	97% (active)	97.7% (active)
BrP(NC1CCCCCC1)(c1ccccc1)(c1ccccc1)c1ccccc1	43%	97% (active)	98.5% (active)	39%	99% (active)	99.3% (active)	47%	98% (active)	99.2% (active)	12%	97% (active)	98.7% (active)	25%	98% (active)	99% (active)	65%	98% (active)	99% (active)
COc1cc(/C=C/[N+](=O)[O-])cc(Br)c1OC	86% (active)	98% (active)	90.6% (active)	79% (active)	99% (active)	92.3% (active)	83% (active)	98% (active)	92.5% (active)	55%	97% (active)	90.2% (active)	97% (active)	98% (active)	91.5% (active)	89% (active)	98% (active)	91.7% (active)
C1CCC(NCC2CCCO2)CC1 (configuration not stated)	-12%	1%	77.5% (active)	-10%	-21%	71% (active)	-1%	-9%	79.5% (active)	25%	30%	76.3% (active)	-2%	17%	77.8% (active)	-4%	-31%	58.3%
O=S(=O)(F)c1cc(Cl)c(O)cc1Cl	-143%	16%	78.3% (active)	-45%	48%	57.8%	-61%	60%	79.6% (active)	-41%	47%	51.5%	-57%	39%	78.2% (active)	-114%	45%	83.2% (active)
ClCCN(Cc1ccccc1)CC1COc2ccccc2O1 (configuration not stated)	10%	72% (active)	91.2% (active)	-1%	79% (active)	92.1% (active)	7%	95% (active)	90.5% (active)	-2%	34%	82.7% (active)	11%	90% (active)	97.3% (active)	15%	94% (active)	97.3% (active)
C/C(=C\c1ccccc1)[N+](=O)[O-]	96% (active)	99% (active)	98.7% (active)	26%	100% (active)	93.2% (active)	26%	98% (active)	92.4% (active)	11%	97% (active)	46.9%	12%	99% (active)	94.2% (active)	35%	99% (active)	99.3% (active)
COC1CC(C)C(OC)C2=CC(=O)C=C(NC(=O)/C(C)=C/C=C\C(C)C(OC(N)=O)/C(C)=C\C(C)C1OC)C2=O (configuration not stated)	93% (active)	98% (active)	91.5% (active)	97% (active)	99% (active)	93% (active)	97% (active)	99% (active)	92.5% (active)	89% (active)	97% (active)	91.2% (active)	97% (active)	99% (active)	91.1% (active)	97% (active)	98% (active)	91.4% (active)

Reference: PubChem BioAssay (NCI)
